{
  "source": "PubChem BioAssay (NCATS)",
  "note": "Several values for one entry are separate records, joined by “and”; a condition that tells them apart may be missing. Equal values may be shown once. Results filed as inconclusive are left out. A number with no mark means an inactive call. Activity calls are given as the source filed them. Calls follow the shape of the dose curve; as a rule, active = well fitted curve in either direction with a large enough effect (not every such curve was filed as active); inconclusive = small, poorly fitted or top-dose-only effect, or another doubt; inactive = flat fitted curve, though single readings scatter. % is scaled to controls: 0 for no effect and ±100 for the full control effect.",
  "data": [
    {"experiment": "Stat Signaling Pathway (AID 446)", "details": "ME-180 SIE beta-lactamase reporter, IL-6 stimulated, 5 h; at 7.69 µM (top of the series)", "description": "(§1) NCGC Assay Overview: The IL-6/STAT signaling pathway was assayed in ME-180 cervical carcinoma cells by a beta-lactamase reporter gene controlled by a STAT Inducible Element (SIE). This reporter is induced by IL-6 at 40 pM AC50 and inhibited by the pan JAK inhibitor, 2-(1,1-Dimethylethyl)-9-fluoro-3,6-dihydro-7H-benz[h]-imidaz[4,5-f]isoquinolin-7-one, at approximately 10 nM AC50. Plated cells were incubated overnight and on the following day, stimulated with 40 pM IL-6 for 5 hrs. The assay was screened at the AC50 of IL-6 activation to identify both inhibitors and activators of IL-6/STAT signaling.\n(§2) NCGC Assay Protocol Summary: Cells were trypsinized, washed in assay medium (AM, OPTI MEM with 0.5% fetal bovine serum, 0.1 mM nonessential amino acids, 1 mM sodium pyruvate, 10mM HEPES pH 7.3, 100U/ml penicillin, and 100 ug/ml streptomycin) and suspended at 6 x 10e5/ml in AM. Approximately […] cells in 5 uL/well was dispensed into 1536 well plates and the cells were incubated overnight at 37 C. 23 nL of compound were delivered by a pin tool and 1 uL of IL-6 (40 pM final concentration in AM) was added. After centrifugation at 1000 rpm for less than a minute, plates were incubated at 37C for 5 hrs. One uL of detector mix (LiveBLAzerTM, Invitrogen) was added, the plates incubated at room temperature for 2.5 hrs, and fluorescence intensity at 460 and 530 nm emission was measured at 405 nm excitation by an Envision (Perkin Elmer) or Safire II (Tecan). Data were normalized by GeneData to the controls for AC90 stimulation (300 pM IL-6) and to AC90 inhibition (125 nM Jak inhibitor, 40 pM IL-6 in AM).", "units": {"activity, negative = inhibition": "%"}, "values": [
      {"smiles": "Cc1cccc(Nc2cc(Cl)nc(SCC(=O)O)n2)c1C", "activity, negative = inhibition": 0.678}
    ]},
    {"experiment": "Stat Signaling Pathway (AID 446)", "details": "ME-180 SIE beta-lactamase reporter, IL-6 stimulated, 5 h; at 17.2 µM (top of the series)", "description": "as §1, §2", "values": [
      {"smiles": "O=C(CCCN1CCN(c2ccccn2)CC1)c1ccc(F)cc1", "activity, negative = inhibition": "-8.71%"},
      {"smiles": "CC[C@H]1CN2CCc3cc(OC)c(OC)cc3[C@@H]2C[C@@H]1C[C@H]1NCCc2cc(OC)c(OC)cc21", "activity, negative = inhibition": "-96.7% (active)"},
      {"smiles": "CCN(CC)CCOC(=O)C1(C2CCCCC2)CCCCC1", "activity, negative = inhibition": "0.488% and 9.07%"},
      {"smiles": "OCCN1CCN(CCCN2c3ccccc3Sc3ccc(Cl)cc32)CC1", "activity, negative = inhibition": "-2.44% and -12%"},
      {"smiles": "CC(CN1c2ccccc2Sc2ccccc21)N(C)C", "note": "(stereo not given)", "activity, negative = inhibition": "-1.09%"},
      {"smiles": "CCCc1c(OCCCCc2nn[nH]n2)ccc(C(C)=O)c1O", "activity, negative = inhibition": "-12.8%"},
      {"smiles": "N=c1c[n+](N2CCOCC2)[n-]o1", "activity, negative = inhibition": "4.68%"},
      {"smiles": "COc1ccc2c(c1)C(=O)N(CCc1ccc(S(=O)(=O)NC(=O)NC3CCCCC3)cc1)C(=O)C2(C)C", "activity, negative = inhibition": "-7.41%"},
      {"smiles": "CN(C)CCCN1c2ccccc2Sc2ccc(Cl)cc21", "activity, negative = inhibition": "-1.56% and 4.13%"},
      {"smiles": "COC(=O)C1=C(C)NC(C)=C(C(=O)OC)C1c1ccccc1[N+](=O)[O-]", "activity, negative = inhibition": "-12.5% and -20.9%"},
      {"smiles": "C[C@H](N)[C@H](O)c1cccc(O)c1", "activity, negative = inhibition": "4.65%"},
      {"smiles": "CCCCN1CCCC[C@H]1C(=O)Nc1c(C)cccc1C", "activity, negative = inhibition": "1.67%"},
      {"smiles": "CNCCCC1c2ccccc2C=Cc2ccccc21", "activity, negative = inhibition": "-10.4% and -15.8%"},
      {"smiles": "CCC(=O)c1ccc(O)cc1", "activity, negative = inhibition": "-0.905%"},
      {"smiles": "CN(C)CCOC(C)(c1ccccc1)c1ccccn1", "note": "(stereo not given)", "activity, negative = inhibition": "5.21%"},
      {"smiles": "CCCCOc1cc(C(=O)OCCN(CC)CC)ccc1N", "activity, negative = inhibition": "-0.0669%"},
      {"smiles": "OCC(O)CN1CCN(c2ccccc2)CC1", "note": "(stereo not given)", "activity, negative = inhibition": "10.1%"},
      {"smiles": "CN(C)CCC=C1c2ccccc2CCc2ccccc21", "activity, negative = inhibition": "-2.52% and 2.81%"},
      {"smiles": "NS(=O)(=O)c1cc2c(cc1Cl)NC(CSCc1ccccc1)=NS2(=O)=O", "activity, negative = inhibition": "-11% and 0.218%"},
      {"smiles": "Nc1ccc(S(=O)(=O)Nc2nccs2)cc1", "activity, negative = inhibition": "-1.46%"},
      {"smiles": "CC1=C(CC(=O)O)c2cc(F)ccc2/C1=C\\c1ccc(S(C)=O)cc1", "note": "(stereo not given)", "activity, negative = inhibition": "0.939%"},
      {"smiles": "C[C@@H]1C[C@H]2[C@@H]3C[C@H](F)C4=CC(=O)C=C[C@]4(C)[C@@]3(F)[C@@H](O)C[C@]2(C)[C@@]1(O)C(=O)CO", "activity, negative = inhibition": "-0.0687%"},
      {"smiles": "CCOc1ccc2ccccc2c1C(=O)N[C@@H]1C(=O)N2[C@@H]1SC(C)(C)[C@@H]2C(=O)O", "activity, negative = inhibition": "2.51%"},
      {"smiles": "CC(=O)OCC(=O)[C@@]1(O)CC[C@H]2[C@@H]3CCC4=CC(=O)CC[C@]4(C)[C@H]3C(=O)C[C@@]21C", "activity, negative = inhibition": "11.3%"},
      {"smiles": "c1ccc(CN(CC2=NCCN2)c2ccccc2)cc1", "activity, negative = inhibition": "-2.58% and 2.91% and -16.4%"},
      {"smiles": "CN(C)CCCN1c2ccccc2CCc2ccccc21", "activity, negative = inhibition": "2.6% and 1.4%"},
      {"smiles": "Cn1cc[nH]c1=S", "activity, negative = inhibition": "-3.77%"},
      {"smiles": "CCCCN(CCCC)CCCOC(=O)c1ccc(N)cc1", "activity, negative = inhibition": "-8.33% and 3.52%"}
    ]},
    {"experiment": "Stat Signaling Pathway (AID 446)", "details": "ME-180 SIE beta-lactamase reporter, IL-6 stimulated, 5 h; at 38 µM (top of the series)", "description": "as §1, §2", "units": {"activity, negative = inhibition": "%"}, "values": [
      {"smiles": "CCCn1cnc2c1c(=O)n(CCCCC(C)=O)c(=O)n2C", "activity, negative = inhibition": 10.7},
      {"smiles": "CCN(CC)CCOC(=O)C1(C2CCCCC2)CCCCC1", "activity, negative = inhibition": -26},
      {"smiles": "OCCN1CCN(CCCN2c3ccccc3Sc3ccc(Cl)cc32)CC1", "activity, negative = inhibition": -28.9},
      {"smiles": "N=c1c[n+](N2CCOCC2)[n-]o1", "activity, negative = inhibition": -10.2},
      {"smiles": "CN(C)CCCN1c2ccccc2Sc2ccc(Cl)cc21", "activity, negative = inhibition": -20.2},
      {"smiles": "COC(=O)C1=C(C)NC(C)=C(C(=O)OC)C1c1ccccc1[N+](=O)[O-]", "activity, negative = inhibition": -13.9},
      {"smiles": "CNCCCC1c2ccccc2C=Cc2ccccc21", "activity, negative = inhibition": -9.63},
      {"smiles": "CN(C)CCC=C1c2ccccc2CCc2ccccc21", "activity, negative = inhibition": 28.3},
      {"smiles": "CC1=C(CC(=O)O)c2cc(F)ccc2/C1=C\\c1ccc(S(C)=O)cc1", "note": "(stereo not given)", "activity, negative = inhibition": 9.67},
      {"smiles": "NC1CCN(c2cccc(Cl)n2)CC1", "activity, negative = inhibition": -14.3},
      {"smiles": "CC(C)C(=O)c1c(C(C)C)nn2ccccc12", "activity, negative = inhibition": 2.52}
    ]}
  ]
}
